# Where a name gives a salt, the structure may show the parent alone. ± gives the uncertainty stated by the source.
# Test system: FLX1
# Assay: cell viability z-score within plate (CellTiter-Glo), mean of 3 biological replicates; higher = higher viability relative to plate (less growth inhibition)
# Conditions: 2 µM; time (hr): 120
# Procedure: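 FLX1 fibrolamellar carcinoma cells (DNAJB1-PRKACA fusion), 600 cells/well in 384-well plates, treated with a Selleck kinase inhibitor library (L1200) at 2 uM for 5 days (120 hr); viability by CellTiter-Glo. A z-score was computed within each plate and averaged over three biological replicates.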
row,SMILES,cell viability z-score within plate
1,COc1ccc(-c2cc3c(C)nc(N)nc3n([C@H]3CC[C@H](OCCO)CC3)c2=O)cn1,-0.872 ± 0.053
2,CO[C@H]1C[C@@H]2CC[C@@H](C)[C@@](O)(O2)C(=O)C(=O)N2CCCC[C@H]2C(=O)O[C@H]([C@H](C)C[C@@H]2CC[C@@H](OCCO)[C@H](OC)C2)CC(=O)[C@H](C)/C=C(\C)[C@@H](O)[C@@H](OC)C(=O)[C@H](C)C[C@H](C)/C=C/C=C/C=C/1C [Everolimus (RAD001)],-0.497 ± 1.1
3,O=C(Nc1cccc(Nc2ncc(Br)c(NCCc3cnc[nH]3)n2)c1)N1CCCC1,0.384 ± 0.1
4,CCS(=O)(=O)Nc1ccc2c(c1)/C(=C(/Nc1ccc(CN3CCCCC3)cc1)c1ccccc1)C(=O)N2 [Hesperadin],-2.01 ± 0.23
5,C=CC(=O)Nc1ccc2ncnc(Nc3cccc(Br)c3)c2c1,-1.55 ± 0.85
6,CC(=O)Nc1cccc(-n2c(=O)n(C3CC3)c(=O)c3c(Nc4ccc(I)cc4F)n(C)c(=O)c(C)c32)c1,0.929 ± 0.43
7,CC(C)(C)c1nc(-c2cccc(NS(=O)(=O)c3c(F)cccc3F)c2F)c(-c2ccnc(N)n2)s1,0.0787 ± 0.036
8,CCCCOc1c(C(=O)c2c(F)cc(C)cc2F)c[nH]c2nncc1-2,-0.865 ± 0.43
9,Cc1ncc(-c2ccnc(Nc3ccc(S(C)(=O)=O)cc3)n2)n1C(C)C,0.322 ± 0.54
10,O=c1ccc2ccc(O)c(O)c2o1 [Daphnetin],1.53 ± 0.8
11,CC(C)(C)c1ccc(S(=O)(=O)/C=C/C#N)cc1,-0.975 ± 1.1
12,N#CC1(c2ccc(NC(=O)c3cccnc3NCc3ccncc3)cc2)CCCC1 [Apatinib],0.121 ± 0.33
13,CN(C)C/C=C/C(=O)Nc1cc2c(Nc3ccc(F)c(Cl)c3)ncnc2cc1O[C@H]1CCOC1 [Afatinib (BIBW2992)],-0.688 ± 0.67
14,C=CC(=O)Nc1cccc(Nc2nc(Nc3ccc(NC4CN(CCF)C4)cc3OC)ncc2C(F)(F)F)c1,-0.00318 ± 1.3
15,CC(C)(O)CC(=O)NCCn1ccc2ncnc(Nc3ccc(Oc4cccc(C(F)(F)F)c4)c(Cl)c3)c21,-0.891 ± 0.77
16,C[C@@]1(C(=O)Nc2ccc(F)nc2)CCCN1c1nc(Nc2cc(C3CC3)n[nH]2)c2cccn2n1,-1.16 ± 0.41
17,Cc1nc(Nc2n[nH]c3c2CN(C(=O)N[C@H](CN(C)C)c2ccccc2)C3(C)C)c2sccc2n1,1.12 ± 0.47
18,COc1cc2nccc(Oc3ccc(NC(=O)C4(C(=O)Nc5ccc(F)cc5)CC4)cc3)c2cc1OC,0.561 ± 0.36
19,NC1(Cc2ccc(Cl)cc2)CCN(c2ncnc3[nH]ccc23)CC1,-0.404 ± 1.4
20,COc1cc2ncnc(Nc3ccc(F)c(Cl)c3)c2cc1NC(=O)/C=C/CN1CCCCC1,0.26 ± 0.81

row,SMILES,cell viability z-score within plate
1,Cn1c(Nc2ccc(C(F)(F)F)cc2)nc2cc(Oc3ccnc(-c4ncc(C(F)(F)F)[nH]4)c3)ccc21,0.193 ± 0.26
2,COc1cc(Nc2ncc(F)c(Nc3ccc4c(n3)NC(=O)C(C)(C)O4)n2)cc(OC)c1OC [R406 (free base)],0.533 ± 0.55
3,CC(C)(C)NS(=O)(=O)c1cncc(-c2cc(F)c3nc(N)nn3c2)c1,0.16 ± 0.77
4,CNC(=O)Nc1ccc(-c2nc(N3CC4CCC(C3)O4)c3cnn(C4CCC5(CC4)OCCO5)c3n2)cc1,0.631 ± 0.77
5,O=C1c2ccc(Nc3ccc(F)cc3F)cc2CCc2ccc(OC[C@H](O)CO)cc21 [Skepinone-L],-1.21 ± 0.79
6,Cc1ccc(C(=O)Nc2ccc(CN3CCN(C)CC3)c(C(F)(F)F)c2)cc1C#Cc1cnc2[nH]ncc2c1 [GZD824 Dimesylate],-0.246 ± 0.26
7,COc1cc2c(Nc3ccc(NC(=O)c4ccccc4)cc3)ncnc2cc1OCCCN1CCOCC1,0.281 ± 0.48
8,CN1CCC(CNc2ccc3ncc(-c4cccc(OC(F)(F)F)c4)n3n2)CC1 [SGI-1776 free base],0.436 ± 0.2
9,Oc1ccc(-c2nc(-c3ccc(F)cc3)c(-c3ccncc3)[nH]2)cc1,-1.48 ± 1.1
10,Oc1cc(O)cc(/C=C/c2ccc(O)c(O)c2)c1 [Piceatannol],-0.333 ± 0.2
11,Cc1ccccc1CN1C2=NCCN2C(=O)C2=C1CCN(Cc1ccccc1)C2 [TIC10 Analogue],0.481 ± 0.4
12,CCOc1cc(C(=O)N2CCC(N3CCN(C)CC3)CC2)ccc1Nc1ncc2c(n1)N(C1CCCC1)c1ccccc1C(=O)N2C,0.444 ± 0.17
13,COCC(=O)NC/C=C/c1ccc2ncnc(Nc3ccc(Oc4ccc(C)nc4)c(C)c3)c2c1,-0.356 ± 0.16
14,Oc1ccc(Nc2nc(-c3ccc(Cl)cc3)cs2)cc1,0.219 ± 0.2
15,C=CC(=O)Nc1cccc(Oc2nc(Nc3ccc(N4CCN(C)CC4)cc3)ncc2Cl)c1,-0.0359 ± 0.21
16,CN1CC[C@H](c2c(O)cc(O)c3c(=O)cc(-c4ccccc4Cl)oc23)[C@H](O)C1 [Flavopiridol (Alvocidib)],0.251 ± 0.25
17,Cc1ccc(NC(=O)c2ccc(CN3CCN(C)CC3)cc2)cc1Nc1nccc(-c2cccnc2)n1 [Imatinib Mesylate (STI571)],-1.25 ± 0.88
18,C[S+]([O-])c1ccc(-c2nc(-c3ccc(F)cc3)c(-c3ccncc3)[nH]2)cc1 (stereo not given),-1.58 ± 1.1
19,COc1cccc2cc(-c3nc([C@H]4CC[C@H](C(=O)O)CC4)n4ncnc(N)c34)[nH]c12,0.362 ± 0.51
20,OCCn1cc(-c2ccc3c(c2)CC/C3=N\O)c(-c2ccncc2)n1,0.788 ± 0.054

# — the supplement of paper PMC9925115
